Usually inhibition stands for the drop in the measured response relative to a control, in per cent.

Results on 86 molecules are retold here after PubChem BioAssay AID485346 (Sanford-Burnham Center for Chemical Genomics, 2010).

Among all 330,000 compounds or so, about 10,000 (3%) were called active. Many of the other results were omitted from the sample, so actives are more common in it than they were. Unmarked numbers belong to inactive results.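 Rule for the calls: active = inhibition of at least 50% at 8 µM in the primary screen; inactive = the rest.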

In the assay the target is Protein Mdm4 (Homo sapiens) + E3 ubiquitin-protein ligase Mdm2 (Homo sapiens) (UniProt O15151+Q00987). Briefly: disruptors of Mdm2/MdmX RING complex – cell-based, luminescence, split luciferase, SaOS-2, uHTS, primary screen (AID 485346). The settings on record: SaOS-2 split-luciferase Mdm2/MdmX complementation, at 8 µM, active compounds read high.
Sequence of Protein Mdm4 (Homo sapiens) + E3 ubiquitin-protein ligase Mdm2 (Homo sapiens) (O15151 whole entry, looked up): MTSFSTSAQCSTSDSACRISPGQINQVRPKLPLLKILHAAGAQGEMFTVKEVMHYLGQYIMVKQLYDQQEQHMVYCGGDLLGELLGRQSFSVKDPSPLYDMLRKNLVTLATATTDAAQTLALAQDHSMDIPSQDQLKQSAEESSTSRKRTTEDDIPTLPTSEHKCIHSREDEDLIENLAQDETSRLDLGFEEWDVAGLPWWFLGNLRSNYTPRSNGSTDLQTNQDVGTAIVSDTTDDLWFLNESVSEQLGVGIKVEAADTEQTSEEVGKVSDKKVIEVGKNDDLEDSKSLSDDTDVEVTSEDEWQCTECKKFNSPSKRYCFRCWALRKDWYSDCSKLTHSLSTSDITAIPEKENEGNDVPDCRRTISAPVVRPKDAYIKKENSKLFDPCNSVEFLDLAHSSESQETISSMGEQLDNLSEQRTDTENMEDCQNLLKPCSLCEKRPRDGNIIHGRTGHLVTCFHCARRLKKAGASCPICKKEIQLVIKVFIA
Sequence of Protein Mdm4 (Homo sapiens) + E3 ubiquitin-protein ligase Mdm2 (Homo sapiens) (Q00987 whole entry, looked up): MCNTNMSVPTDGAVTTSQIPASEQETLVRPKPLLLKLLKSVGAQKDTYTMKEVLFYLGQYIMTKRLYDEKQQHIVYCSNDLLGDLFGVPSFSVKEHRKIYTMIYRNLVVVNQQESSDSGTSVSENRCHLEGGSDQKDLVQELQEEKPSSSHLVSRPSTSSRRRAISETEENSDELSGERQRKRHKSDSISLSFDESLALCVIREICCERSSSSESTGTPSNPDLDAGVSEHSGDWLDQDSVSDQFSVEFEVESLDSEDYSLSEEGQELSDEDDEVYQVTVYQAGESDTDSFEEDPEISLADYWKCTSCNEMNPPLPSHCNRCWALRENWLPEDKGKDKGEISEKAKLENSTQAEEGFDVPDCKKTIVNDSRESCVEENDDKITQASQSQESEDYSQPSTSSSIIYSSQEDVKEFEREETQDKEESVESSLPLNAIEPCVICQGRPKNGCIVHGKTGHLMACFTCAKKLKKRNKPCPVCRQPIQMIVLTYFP
For the molecule `O=C(N1CCCC1)C12CC3CC(C1)CC(C(=O)N1CCCC1)(C3)C2`, the inhibition is 0.875%.
As for `COc1cc(NC(=S)NCCSc2ccc(C)cc2)cc(OC)c1`, the inhibition is 27.5%.
As for `O=C(NCC1CCN(Cc2ccccc2Cl)CC1)Nc1cccc(Cl)c1`, the inhibition is 24.2%.
As to `COc1cc(SC)ccc1C(=O)Nc1nc(C)cs1`, the inhibition was 70.4% (active).
For `CCCCn1nc(C(=O)Nc2cccc(C(=O)NC3CC3)c2)c2ccccc2c1=O` the value was -19.3%.
For `CCC/C(O)=C1\C(=O)CC(C)(C)CC1=Nc1ccccc1OC` the value was 17.5%.
With `COc1ccc(N(C)C(=O)CCS(=O)(=O)c2cccc3nsnc23)cc1`, the inhibition was -8.48%.
Regarding `O=C(Nc1ccc2c(c1)OCO2)c1ccc(N2C(=O)c3ccccc3C2=O)cc1`, the inhibition is 8.21%.
Turning to `CCOC(=O)N1CCN(Cc2nc3ccc([N+](=O)[O-])cc3c(=O)n2-c2cccc(OC)c2)CC1`, the inhibition is 16.7%.
For `CCCc1ccc(C(=O)COC(=O)CN2C(=O)NC3(CCCCC3C)C2=O)cc1` (stereo unspecified) the value was 11.7%.
With `O=C(Nc1nc2ccc([N+](=O)[O-])cc2s1)c1ccc(S(=O)(=O)N2CCCc3ccccc32)cc1`, the inhibition is 96.6% (active).
Regarding `C=CCNC(=O)/C(=C\c1cccc([N+](=O)[O-])c1)NC(=O)c1ccccc1`, the inhibition is 22.1%.
In the case of `CC(=O)Nc1ccc(Nc2nc3c(S(=O)(=O)c4ccc(C)c(C)c4)nnn3c3ccccc23)cc1`, the inhibition was 23.4%.
For the molecule `O=C(Nc1ccc(-c2csc(Nc3cccc(C(F)(F)F)c3)n2)cc1)c1cccc(C(F)(F)F)c1`, the inhibition is 69.4% (active).
With `CCOc1ccc(NC(=O)c2nc(SCC)ncc2Cl)cc1`, the inhibition was 46.8%.
`CN(CC(=O)NC(=O)Nc1ccccc1F)Cc1ccccc1`: the inhibition was -18%.
For `C/C(=N/Nc1ccc(Cl)cc1)c1cnnc(-c2ccccc2)n1` the value was -8.35%; for `COc1ccc(-c2c(C)cc3oc(=O)cc(-c4ccccc4)c3c2C)cc1OC`, 7.66%.
For `O=C(NCCN1CCOCC1)/C(=C/c1ccc(F)cc1)NC(=O)c1ccccc1`, the inhibition was -6.74%.
Take `O=C1CCC[C@@H]2CC(N3CCCCC3)C[C@@H]3CCN1[C@H]23` (stereo partly specified): the inhibition was -0.366%.
`O=C(O)c1cccc(NC(=O)c2cc(-c3cccc(Cl)c3)nc3ccccc23)c1`: the inhibition is 0.449%.
For the molecule `COc1ccc(/C=C/C(=O)c2ccc(NS(=O)(=O)c3ccc(C)cc3)cc2)cc1O`, the inhibition is 65.1% (active).
With `Cc1c(C(=O)Nc2cccc(Cl)c2)cn2c(nc3ccccc32)c1C#N`, the inhibition is 60.3% (active).
As to `C[n+]1cc(-c2ccccc2)oc1-c1ccccc1`, the inhibition is -21.5%.
Regarding `CN(NC(=O)c1ccccc1F)c1nc(C(F)(F)F)nc2ccccc12`, the inhibition is 60.3% (active).
For `CCOC(=O)C1CCN(C(=O)C2CCN(S(=O)(=O)CC)CC2)CC1` the value was 12.2%; for `Cc1ccc(NC(=O)Nc2ccccc2)c(Br)c1`, -41.3%; for `COc1ccc(N=Cc2c(O)[nH]c3ccccc23)cc1OC`, 61.3% (active).
With `CC(=O)NC(Cc1ccc(F)c(F)c1)C(=O)NC1CCN(c2nnnn2-c2ccccc2)CC1` (stereo unspecified), the inhibition is 6.6%.
The figure for `O=C(CCl)Nc1cccc(CP(=O)(c2ccccc2)c2ccccc2)c1` is 96.3% (active); for `Cn1c(CCNS(=O)(=O)c2ccc(F)cc2)nnc1SCc1cccnc1` it is 13.7%.
For `O=C(Cc1cccc2ccccc12)NNC(=O)Nc1ccc(Cl)cc1`, the inhibition was -10%.
Turning to `COc1ccc(NC(=O)NC2CC3CCCC(C2)N3Cc2ccccc2)cc1` (stereo unspecified), the inhibition was 5.4%.
Consider `CC(C)=CCCC1(C)C=Cc2c(ccc3c2[nH]c2cc(O)c(C)cc23)O1` (stereo unspecified), for which the inhibition was 97.9% (active).
For `C=CCNC(=O)/C=C/c1ccc(C(C)C)cc1` the value was -111%; for `CC1CCN(C(=O)c2cc3nc(C4CC4)cc(C(F)(F)F)n3n2)CC1`, 0.061%.
As to `CC1CC(C)CN(C(=O)CSc2ccsc2[N+](=O)[O-])C1` (stereo unspecified), the inhibition is -7.54%.
On to `CCN(CC)CCCNC(=O)CCc1ccccc1`, for which the inhibition is 27.2%.
Take `C[C@@]12C(=O)N(c3cccc(Br)c3)C(=O)N1[C@H](c1ccc(Cl)cc1)[C@@H]1C(=O)N(C3CCCCC3)C(=O)[C@@H]12`: the inhibition is 49.2%.
As to `CCCC(=O)NC(C)C(c1cccs1)N1CCN(c2ccccc2)CC1` (stereo unspecified), the inhibition was 18.2%.
As to `CC1CCN(C(=O)/C(=C\c2ccccc2F)NC(=O)c2ccccc2)CC1`, the inhibition is 8.33%.
The figure for `CCc1ccc(NC(=O)c2ccc(Cn3cc([N+](=O)[O-])cn3)cc2)cc1` is 7.69%.
Take `COc1ccc(-c2n[nH]c(C)c2-c2ccc(OC)c(OC)c2)c(O)c1`: the inhibition is 62.5% (active).
In the case of `O=[N+]([O-])c1cc(S(=O)(=O)Nc2cccc(Cl)c2)ccc1N=Nc1c(O)[nH]c2ccccc12`, the inhibition is 97.4% (active).
Consider `OC(CNC1CCCC1)COc1ccc(F)cc1` (stereo unspecified), for which the inhibition was 7.59%.
Take `C=CCN1CC(C)/C(=N\O)CC1C` (stereo unspecified): the inhibition is 24.4%.
For the molecule `CCN(CC)C(=O)Cn1cc(S(=O)(=O)CC(=O)NCc2ccc3c(c2)OCO3)c2ccccc21`, the inhibition was 15.5%.
As to `Cc1sc(NC(=O)C2=COCCO2)c(C#N)c1C`, the inhibition is -49.9%.
`Cc1ccc(NC(=O)CSc2cccc3cccnc23)c(C)c1`: the inhibition is 28.1%.
Turning to `COc1ccc(C2CC(c3cccs3)=NN2c2nc(C)c(C(C)=O)s2)cc1OC` (stereo unspecified), the inhibition is 67.5% (active).
Turning to `COc1ccc(C(=O)NCc2nnc(SCC(=O)Nc3cccc(OC)c3)o2)cc1`, the inhibition is 20.2%.
The figure for `CCCSc1ccc([C@H]2N[C@@](Cc3ccccc3)(C(=O)OC)[C@H]3C(=O)N(C)C(=O)[C@@H]23)cc1` is 42.6%.
In the case of `Cc1cccc2cc(CN(Cc3cccs3)C(=S)NCc3ccco3)c(=O)[nH]c12`, the inhibition is 19.1%.
Turning to `Cc1ccc(CC(=O)Nc2ccc(OC(F)F)c(Cl)c2)cc1C`, the inhibition was 15.9%.
In the case of `Cc1nc(Nc2ccc3c(c2)OCCO3)c2nnn(Cc3ccccc3Cl)c2n1`, the inhibition is 32.4%.
For the molecule `COC(=O)Cc1[nH]n(-c2nc3ccccc3s2)c(=O)c1C(C)=Nc1ccc(OC)cc1`, the inhibition was 77.3% (active).
As for `COc1cc2c(cc1NC(=O)CN1CCN(S(=O)(=O)c3ccc(F)cc3)CC1)oc1ccccc12`, the inhibition was 49.9%.
For `O=C(Nc1cccc2cccnc12)c1cccc(Cl)c1` the value was -3.29%; for `COc1ccc(C2CC(=O)Nc3sc(=N)c4c(N)c(C#N)c(N)nc4c32)cc1OC` (stereo unspecified), 19.8%.
For `CC1CN(C(=O)CCC(=O)NCc2cccnc2)c2ccccc2O1` (stereo unspecified) the value was -8.45%; for `CCN(CC)S(=O)(=O)c1ccc(Cl)c(NC(=O)c2ccncc2)c1`, 11.7%.
In the case of `Cc1cccc(C)c1NC(=O)CCS(=O)(=O)c1cccc2nsnc12`, the inhibition is -1.39%.
Regarding `Cc1nn(Cc2ccc(Cl)cc2)c(Cl)c1/C=N/NC(=O)c1cccnc1`, the inhibition was -2.65%.
With `C/C(=N\NC(=O)c1ccoc1C)c1ccccc1O`, the inhibition was 49.2%.
For the molecule `CCOC(=O)Cn1c(-c2cccnc2Cl)nc2ccccc21`, the inhibition is -0.413%.
Take `O=c1[nH]c(CCl)nc2cc(-c3ccc(Cl)cc3)sc12`: the inhibition is 80.8% (active).
The figure for `COc1cccc(-c2nnc(NC(=O)c3ccc(S(=O)(=O)N(CC(C)C)CC(C)C)cc3)o2)c1` is 72.2% (active); for `COc1cc(C2CC(=O)Oc3cc(OC)c(OC)c(OC)c32)cc(OC)c1OC` (stereo unspecified) it is -1.07%.
Take `Cc1ccc(-c2ccc(/C=C(\C#N)C(N)=S)o2)c([N+](=O)[O-])c1`: the inhibition is -46.3%.
As to `NC(=O)Nc1ccc(C(=O)OCC(=O)NC2CCCc3ccccc32)cc1` (stereo unspecified), the inhibition was -3.47%.
As to `Cc1nnc(NC(=O)C(c2ccccc2)c2ccccc2)s1`, the inhibition is 7.45%.
As for `CC(C)c1ccccc1OCC(O)CN(CC(O)COc1cccc2ccccc12)C(C)C` (stereo unspecified), the inhibition was 59.8% (active).
In the case of `COC(=O)c1ccc(Nc2ncnc3sccc23)cc1`, the inhibition was 1.96%.
On to `COc1ccccc1C(=O)Nc1ccc(C)c(S(=O)(=O)N2CCCCC2)c1`, for which the inhibition is 15%.
The figure for `O=C(O)CC12CC3CC(C1)CC(n1ncc(NCc4ccc(F)cc4)c(Cl)c1=O)(C3)C2` is -8.77%; for `COc1cc([N+](=O)[O-])ccc1NC(=O)CN1CCCC1` it is -4.27%.
For the molecule `COc1cccc(/C=N/Nc2cc(C)nc(-c3ccccc3O)n2)c1O`, the inhibition is 93.4% (active).
For the molecule `Oc1ccc(/C=N/Nc2ccc(C(F)(F)F)cn2)cc1O`, the inhibition is -9.44%.
`COc1ccc(CCNC(=O)c2cnc(Cl)c(Cl)c2)cc1`: the inhibition was -0.067%.
The figure for `Cc1c(CC(=O)NCCCCCC(=O)O)c(=O)oc2cc3occ(-c4ccccc4)c3cc12` is 7.02%; for `CCOc1cc(-c2cc(-c3ccc(NC(C)=O)cc3)nc(N)c2C#N)ccc1O` it is 62.3% (active); for `COc1cccc(OC)c1C(=O)Nc1sc2c(c1C(N)=O)CCCC2` it is 19%.
The figure for `O=[N+]([O-])c1cccc2ncccc12` is 10.6%.
Consider `COc1ccc(CN(C)C(=O)CC(c2ccccc2)c2ccccc2)cc1`, for which the inhibition was 2.66%.
The figure for `COc1cc(NS(=O)(=O)c2ccc3ccccc3c2)c2ncccc2c1` is 94.8% (active); for `Cc1[nH]n(-c2ccccc2)c(=O)c1/C=N/NC(=O)c1ccoc1C` it is 37.2%.
